Reference: PubChem BioAssay AID624330 (Southern Research Specialized Biocontainment Screening …, 2012)
The campaign covered roughly 340,000 compounds. About 2,100 (0.62%) were called active.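 Rule for the calls: active = first-screen hits whose inhibition reached a set limit at any dose in the follow-up dose series; inconclusive = inhibition above the set first-screen limit but never retested; inactive = the rest.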 These entries were drawn from the full list. Entries with a potency or affinity are not part of this list.

biological target: Rac GTPase-activating protein 1 (Homo sapiens) (UniProt Q9H0H5); experiment: blockers of MgcRacGAP-driven Rac1 GTP hydrolysis – biochemical, ADP Hunter fluorescence, primary and confirmatory, confirmation (AID 624330); settings: MgcRacGAP-stimulated Rac1 GTP hydrolysis, at 30 µM, active compounds read high, GST-tagged Rac1 F28L mutant substrate;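 note: fluorescence reports GDP produced by GAP-driven GTP hydrolysis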
Sequence (Q9H0H5 whole entry, looked up): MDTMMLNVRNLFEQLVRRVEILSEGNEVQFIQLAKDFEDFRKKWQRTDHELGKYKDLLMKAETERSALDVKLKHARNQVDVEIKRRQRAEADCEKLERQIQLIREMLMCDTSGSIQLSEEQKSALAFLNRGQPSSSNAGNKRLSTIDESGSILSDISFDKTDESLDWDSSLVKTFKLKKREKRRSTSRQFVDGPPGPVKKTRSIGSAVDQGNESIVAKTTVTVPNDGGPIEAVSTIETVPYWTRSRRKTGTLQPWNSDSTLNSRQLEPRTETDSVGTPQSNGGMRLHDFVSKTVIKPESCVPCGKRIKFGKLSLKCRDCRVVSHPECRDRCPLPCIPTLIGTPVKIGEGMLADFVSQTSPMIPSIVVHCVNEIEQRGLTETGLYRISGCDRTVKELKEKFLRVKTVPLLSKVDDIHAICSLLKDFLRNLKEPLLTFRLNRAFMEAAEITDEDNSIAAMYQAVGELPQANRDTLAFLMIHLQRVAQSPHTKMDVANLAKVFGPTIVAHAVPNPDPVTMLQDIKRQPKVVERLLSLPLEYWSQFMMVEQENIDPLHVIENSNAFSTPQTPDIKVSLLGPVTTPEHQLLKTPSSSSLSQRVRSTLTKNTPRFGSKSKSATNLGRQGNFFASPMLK

inhibition, inactive:
COc1ccc(N2CCN(C(=O)CSc3nnc(C4CC4)n3C3CC3)CC2)cc1 24.3%
COc1ccc(N2CCN(C(=O)CSc3nnnn3C3CC3)CC2)cc1 16.6%
Cc1nnc(SCC(=O)N2CCN(c3ccccc3)CC2)n1C1CC1 5.61%
O=C(CSc1nnnn1C1CC1)N1CCN(c2cccc(Cl)c2)CC1 6.11%
C[C@@H]1[C@H]2CCCC[C@H]2CN(C(=O)OC(C)(C)C)[C@@H]1CC(=O)c1ccccc1 12.5%
COc1ccc(CN2CCS(=O)(=O)CC2)cc1OC -1.72%
CCOC(=O)C1CCCN(S(=O)(=O)c2ccc(Cl)nc2)C1 (centres undefined) 0.62%
CCC(=O)c1ccccc1OCCN1C(=O)NC(C)(C)C1=O 3.57%
Cc1ccccc1CNCc1ccc2c(c1)OCO2 25.3%
Cc1ccc(CNCc2ccccc2Cl)cc1 3.27%
Fc1ccccc1CNCc1ccc2c(c1)OCO2 6.19%
Clc1ccccc1CNCc1ccncc1 -5.2%
CC1=C(C(=O)NC(C)CCc2ccccc2)C2(CCC(C)CC2)OC1=O (centres undefined) 9.85%
O=C(C[n+]1cccc(/C=N/O)c1)N(Cc1ccccc1)Cc1ccccc1 2.39%
COc1ccc(CCNC(=O)CSc2n[nH]c(N)n2)cc1 9.27%
Cc1csc(=O)n1CCC(=O)OCC(=O)Nc1ccc(S(N)(=O)=O)cc1 6.26%
O=C(CCN1C(=O)[C@@H]2Cc3ccccc3CN2C1=O)NCc1ccccc1Cl 13.7%
CCOc1ccc(S(=O)(=O)N2CCCC(C(=O)Nc3ccccc3)C2)cc1 (centres undefined) 4.61%
CCN(c1ccc(NC(=O)COC(=O)CCc2cc(OC)c(OC)c(OC)c2)cc1)C(C)C 14.8%
CCc1ccc(NC(=O)COC(=O)/C(=C/c2ccccc2OC)c2ccccc2)cc1 -0.32%
CCN(CC)S(=O)(=O)c1ccc(NC(=O)COC(=O)CCc2cc(OC)c(OC)c(OC)c2)cc1 1.83%
COc1ccccc1/C=C(/C(=O)OCC(=O)Nc1ccccc1C)c1ccccc1 8.5%
COc1cc(CC(=O)OCC(=O)Nc2ccc3c(c2)OCO3)cc(OC)c1OC 12.4%
COc1cc(CC(=O)OCC(=O)Nc2ccc([N+](=O)[O-])cc2)cc(OC)c1OC 13.3%
COc1ccc(NC(C)=O)cc1C 16.4%
COCc1cc(C)n(CC(=O)Nc2ccc(N3CCOCC3)cc2)c(=O)c1C#N 1.03%
Nc1c(C(=O)c2cccs2)oc2ccccc12 6.17%
Cc1ccc(C(=O)OCc2nnc(-c3ccccc3)o2)o1 6.62%
COCCCn1c(=S)[nH]c2c(sc3ccccc32)c1=O 21%
O=c1c2ccccc2[nH]c(=S)n1CCCN1CCOCC1 4.66%
CCN(CC)S(=O)(=O)c1cc(C(=O)OCC(=O)Nc2ccc(-c3nc4ccc(C)cc4s3)cc2)ccc1F 4.33%
CC(=O)Nc1nc2c(s1)CCc1ccccc1-2 8.9%
Nc1nc2c(s1)COc1ccccc1-2 4.85%
COc1ccc2c(c1)-c1nc(NC(=O)c3ccco3)sc1CC2 8.71%
COc1ccc2c(c1)-c1nc(NC(=O)c3cccs3)sc1CC2 8.83%
CC(=O)N1CCN(c2ccc(NCc3ccc(C)s3)cc2)CC1 30.4%
CCc1ccc(N2CCN(C(=O)N3CCOCC3)CC2)cc1 7.01%
CC(=O)N1CCN(c2ccc(NC(=O)c3ccc(Cl)cc3)cc2)CC1 4.31%
CC(=O)c1ccc(N2CCN(C(=O)Nc3ccc(C(C)C)cc3)CC2)cc1 6.75%
Cc1ccc(CNc2ccc(N3CCOCC3)c(C(=O)O)c2)s1 6.12%
c1cc(CNc2ccc(N3CCOCC3)cc2)ccn1 13.9%
CCC(=O)N1CCN(c2ccc(NC(=O)COc3ccc(CC)cc3)cc2)CC1 3.4%
O=S(=O)(c1ccc(NCc2ccccc2)cc1)N1CCOCC1 5.28%
Cc1cc(=O)[nH]c(NN=C2C3CC4CC(C3)CC2C4)n1 -3.7%
CS(=O)(=O)NNC(=O)C1Cc2c(ccc3ccccc23)O1 (centres undefined) 8.23%
CC1CCCC(C)N1CCNC(=O)Nc1ccc(Cl)cc1 (centres undefined) 6.73%
COc1ccc(NC(=O)C2CCN(C(=O)[C@@H]3Cc4ccccc4CN3)CC2)cc1 -3.28%
O=C(OCc1ccccc1)/C(=C/c1cccc2ccccc12)NC(=O)c1ccccc1 4.32%
N#CC1=C(c2ccc(-c3ccccc3)cc2)COC1=O 7.38%
CC(=O)N1CCN(c2ccc(NC(=O)c3ccc(F)cc3)cc2)CC1 13.2%
CC(=O)N1CCN(c2ccc(NC(=O)c3ccccc3)cc2)CC1 11.9%
CC(C)c1ccc(C(=O)Nc2ccc(N3CCOCC3)cc2)cc1 7.63%
COc1cccc(N2C(=O)CC(Nc3ccc(N4CCOCC4)cc3)C2=O)c1 (centres undefined) 20.1%
CC(C)c1ccc(S(=O)(=O)Nc2ccc(N3CCOCC3)cc2)cc1 8.59%
CC(=O)N1CCN(c2ccc(NC(=O)C(c3ccccc3)c3ccccc3)cc2)CC1 3.06%
CCc1ccc(NC(=O)N2CCN(c3ccc(F)cc3)CC2)cc1 2.99%
CCc1ccc(NC2CC(=O)N(c3ccc(OC)cc3OC)C2=O)cc1 (centres undefined) 4.67%
O=C(CSc1nnc(-c2cccnc2)o1)Nc1ccc(F)cc1 13.2%
Clc1nc(-c2ccccc2)c2ccccc2n1 10.5%
CC(=O)c1cc(Cc2csc(C(C)=O)c2)cs1 1.28%
CN(C(=O)COC(=O)c1cccs1)c1c(N)n(Cc2ccccc2)c(=O)[nH]c1=O 4.09%
Cc1cc(=O)oc2c3c(cc(OCC(=O)NC(Cc4ccc(Cl)cc4)C(=O)O)c12)OC(C)(C)CC3 (centres undefined) 6.3%
O=C(NCc1ccccc1)NC(=O)c1ccncc1 8.08%
O=C1NC(=S)NC1Cc1ccc(O)cc1 (centres undefined) 7.3%
CCn1ccnc1CN1CCCCC1C(=O)Nc1ccc(Oc2cccnc2)cc1 (centres undefined) 10.9%
CC(=O)N1CCN(c2ccc(NC(=O)c3cccc(C)c3)cc2)CC1 -9.43%
O=C1CC(Nc2ccc(N3CCOCC3)cc2)C(=O)N1CCc1ccccc1 (centres undefined) 14.7%
CC(=O)Nc1ccc(NCc2cccs2)cc1 31.6%
O=C(O)c1ccc(NCc2cccs2)cc1 -0.42%
O=C1CC(Nc2ccccc2)C(=O)N1Cc1ccccc1 (centres undefined) 7.76%
Cc1cccc(CNc2ccc(S(=O)(=O)N3CCCCC3)cc2)c1 2.94%
CC1CCN(Cc2cc(=O)oc3ccc(C(C)C)cc23)CC1 5.26%
O=S(=O)(N/N=C1\CC(c2ccccc2)Oc2ccccc21)c1ccccc1 (centres undefined) -7.41%
COc1ccccc1CNC1CCN(Cc2ccccc2)CC1 -3.78%
Fc1ccc(CNC2CCN(Cc3ccccc3)CC2)cc1 -1.76%
COc1ccc(O)c(/C=N/Nc2nc(C)cc(-c3ccccc3)n2)c1 3.11%
COc1ccc(/C=N/Nc2nc(C)cc(-c3ccccc3)n2)cc1OC 11.1%
Cc1cc(-c2ccccc2)nc(N/N=C/c2ccccc2)n1 4.11%
Cc1cc(-c2ccccc2)nc(N/N=C/c2ccccc2F)n1 2.38%
Cc1cc(-c2ccccc2)nc(N/N=C/c2ccc([N+](=O)[O-])cc2)n1 6.88%
Oc1ccc(/C=N/Nc2ccccc2)cc1 12.9%
C/C(=N\Nc1nc2ccccc2nc1C)c1ccccc1O -0.02%
Cc1cc(-c2ccccc2)nc(N/N=C/c2cccnc2)n1 3.86%
CCOC(=O)CN1C(=O)S/C(=C/c2ccc(C)o2)C1=O 13.6%
O=C(CN(CC1CCCO1)C(=O)CCC(=O)Nc1nccs1)NCC1CCCO1 (centres undefined) -9.34%
O=C1CCc2cc(S(=O)(=O)Nc3cccc(F)c3)cc3c2N1CC3 4.84%
O=C(NCC(c1cccs1)N1CCOCC1)c1cc(S(=O)(=O)N2CCOCC2)c(Cl)cc1Cl (centres undefined) 2.31%
Cc1occc1-c1nnc(SCCCC(=O)c2ccc(F)cc2)n1C 14.1%
NNC(=S)NCCc1ccccc1 6.19%
CC(C(=O)N1CCc2ccccc21)N1CCN(c2ccccn2)CC1 (centres undefined) 6.14%
CC(C(=O)Nc1ccccc1)N1CCN(c2ccccn2)CC1 (centres undefined) 7.75%
O=C(CNC(=O)Cc1ccccc1)NCc1cccc(C(F)(F)F)c1 1.1%
CCN(Cc1ccncc1)C(=O)c1cccs1 -1.7%
O=C(CC1CCCC1)N1CCCC(Nc2cccc(F)c2)C1 (centres undefined) 7.36%
CC1CC(C)CN(C(=O)Cn2c(=O)n(CCCC(=O)NCc3ccco3)c(=O)c3sccc32)C1 (centres undefined) 9.26%
CCOc1cc2c(cc1OCC)C(c1ccccc1)N(c1ccccc1)C(=O)C2 (centres undefined) 1.91%
CCn1c(/C=C/c2ccc(F)cc2)nc2ccccc2c1=O 8.84%
O=c1c2ccccc2nc(N/N=C/c2ccc(O)cc2)n1O 18.1%
O=c1c2ccccc2nc(/C=C/c2ccc(O)cc2)n1CCc1ccccc1 4.64%
CCn1c(/C=C/c2ccccc2)nc2ccccc2c1=O 10.4%
CCN(CC)C(=O)CSc1nc2ccccc2c(=O)n1-c1ccccc1OC -9.96%
COc1ccccc1-n1c(SCC(=O)N2CCOCC2)nc2ccccc2c1=O -0.91%
C=CCn1c(C)nc2ccccc2c1=O 2.89%
Cn1c(/C=C/c2ccccc2)nc2ccccc2c1=O 5.36%
